The text below walks through data of ChEMBL document CHEMBL1961873, “Compounds: GSK PKIS; Assays: Nanosyn kinase panel” (2012).

Each structure is given as a SMILES string.

The test system of one test is Platelet-derived growth factor receptor alpha (Homo sapiens), P16234 [T674I]. To be noted: at 0.1 µM.
Sequence of Platelet-derived growth factor receptor alpha (Homo sapiens), P16234 [T674I] (P16234 whole entry T674I): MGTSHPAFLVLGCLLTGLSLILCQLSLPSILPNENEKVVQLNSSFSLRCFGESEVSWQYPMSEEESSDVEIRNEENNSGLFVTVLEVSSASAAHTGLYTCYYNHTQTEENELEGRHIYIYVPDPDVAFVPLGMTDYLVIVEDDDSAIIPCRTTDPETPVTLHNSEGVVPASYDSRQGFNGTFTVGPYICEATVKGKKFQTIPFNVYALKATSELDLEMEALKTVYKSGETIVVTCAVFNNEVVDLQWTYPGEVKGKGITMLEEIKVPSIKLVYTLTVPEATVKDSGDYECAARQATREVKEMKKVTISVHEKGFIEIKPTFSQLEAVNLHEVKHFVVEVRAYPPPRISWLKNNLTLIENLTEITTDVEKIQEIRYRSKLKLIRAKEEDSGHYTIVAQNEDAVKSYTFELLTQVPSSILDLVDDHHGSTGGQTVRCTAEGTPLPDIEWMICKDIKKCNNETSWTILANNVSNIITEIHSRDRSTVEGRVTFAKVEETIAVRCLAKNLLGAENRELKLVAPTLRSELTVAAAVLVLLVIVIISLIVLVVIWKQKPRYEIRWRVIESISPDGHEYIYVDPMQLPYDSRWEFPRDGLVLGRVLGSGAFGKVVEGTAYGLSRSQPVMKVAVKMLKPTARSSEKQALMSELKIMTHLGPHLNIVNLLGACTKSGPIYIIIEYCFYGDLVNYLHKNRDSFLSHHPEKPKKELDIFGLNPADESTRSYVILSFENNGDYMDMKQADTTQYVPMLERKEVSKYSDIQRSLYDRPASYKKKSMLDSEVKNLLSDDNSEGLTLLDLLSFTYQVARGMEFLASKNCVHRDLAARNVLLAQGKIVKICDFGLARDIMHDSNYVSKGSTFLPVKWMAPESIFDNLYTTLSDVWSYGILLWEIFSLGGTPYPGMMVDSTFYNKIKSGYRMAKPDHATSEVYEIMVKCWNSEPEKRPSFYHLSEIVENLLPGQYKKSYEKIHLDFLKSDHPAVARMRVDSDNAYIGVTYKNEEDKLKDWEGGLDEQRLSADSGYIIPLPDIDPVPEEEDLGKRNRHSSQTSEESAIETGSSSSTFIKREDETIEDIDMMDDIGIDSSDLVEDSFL
Take `c1ccc(-c2n[nH]cc2-c2ccnc(-c3ccc(OCCN4CCOCC4)cc3)c2)nc1`: the inhibition (in general, the relative decrease from the control value, in per cent) came out at 5.25%.
On the same count and under the same terms, to `Cc1ccc(NC(=O)c2ccoc2)cc1-c1ccc(C(=O)NCC2CC2)cc1` belongs 0.22%.
The same measure, in the same setting: to `CCS(=O)(=O)c1ccc(OC)c(Nc2ncc(-c3cccc(-c4ccccc4F)c3)o2)c1` belongs 3.61%.
With `Clc1ccc(CNc2nccc(-c3cnn4ncccc34)n2)cc1`, the inhibition worked out at 0.55%.
As for `COc1ccc2cc(-c3c(-c4ccncc4)nc(-c4ccc(S(C)(=O)=O)cc4C)n3C)ccc2c1`, the inhibition was 7.17%.
Still for that read-out and setting: for `CNC(=O)c1cncc(/C=C/c2c(C)cccc2C)c1` the value was 0.35%; for `CS(=O)(=O)CCNCc1cc(-c2cc3c(Nc4ccc(OCc5cccc(F)c5)c(Cl)c4)ncnc3s2)cs1`, 8.52%; for `CCS(=O)(=O)c1ccc(OC)c(Nc2ncc(-c3ccccc3Cl)o2)c1`, 0.38%.
As for `Fc1ccc(-c2ncn(CCCN3CCOCC3)c2-c2ccncc2)cc1`, the inhibition worked out at 1.55%.
As for `COc1cccc(/C=N/Nc2ncnc3c2cnn3-c2cccc(OC)c2)c1`, the inhibition came to 2.59%.
In the case of `CN(C)CCOc1ccc(-c2cc(-c3ccc4c(c3)CCC4=NO)c(-c3ccncc3)o2)cc1`, the inhibition is -0.07%.
Same read-out and setting: to `NS(=O)(=O)c1ccc(Nc2cc(-c3ccc(O)c(F)c3)n[nH]2)cc1` belongs 11.1%; to `NC(=O)c1cc(-c2ccc(F)cc2)cc(-c2ccncc2)c1N`, 4.18%.
The same measure, in the same setting: for `COc1cc2ncn(-c3cc(OCCc4ccccc4)c(C(N)=O)s3)c2cc1OC` the value was 1.08%; for `O=C(Nc1n[nH]c2cc(-c3cc(F)ccc3F)ccc12)C1CC1`, 5.2%; for `COc1ccc2ncn(-c3cc(O[C@H](C)c4ccccc4Cl)c(C(N)=O)s3)c2c1`, 0.85%.
Still for that read-out and setting: for `CN(C)CCCNc1nccc(-c2c(-c3ccc(F)cc3)nn3cc(C(F)(F)F)ccc23)n1` the value was 9.27%.
Regarding `O=C(Nc1n[nH]c2nc(-c3ccco3)ccc12)C1CC1`, the inhibition was 4.27%.

The test system is the same in the next test. To be noted: at 1 µM.
Turning to `O=C1NC(=O)C(c2cccc(Cl)c2)=C1Nc1ccc(Cl)c(C(=O)O)c1`, the inhibition stood at 5.66%.
Regarding `CCc1cccc(CC)c1/C=C/c1cncc(C(=O)NC)c1`, the inhibition was 2.91%.
On the same count and under the same terms, for `C/C(Nc1ccc(S(N)(=O)=O)cc1)=C1/C(=O)Nc2ccccc21` the value was 95.7%.
Take `Cc1ccc(C(=O)NC2CCC2)cc1-c1ccc(C(=O)NCC2CC2)cc1`: the inhibition was 3.17%.
The same measure, in the same setting: for `O=C(Nc1n[nH]c2cc(-c3ccccc3)ccc12)C1CC1` the value was 9.67%; for `NS(=O)(=O)c1ccc(N/N=C2\C(=O)Nc3ccc(-c4cnco4)cc32)cc1`, 13.9%.
Regarding `COc1cc(C)c(N(C)C(=O)CN(C)C)cc1Nc1nc(Nc2cccc(F)c2C(N)=O)c2cc[nH]c2n1`, the inhibition is -0.57%.
On the same count and under the same terms, for `CN1CCN(CCCNc2nc3ccc(Oc4ccc(NC(=O)Nc5cc(C(F)(F)F)ccc5F)cc4)cc3[nH]2)CC1` the value was 90.7%; for `Fc1ccc(-c2ncn(C3CCNCC3)c2-c2ccnc(Oc3ccc(F)c(F)c3)n2)cc1`, 7.95%; for `Cc1ccc(C(=O)NC(C)C)cc1-c1ccc(C(=O)NCC2CC2)cc1`, 4.14%.
`N#Cc1ccc(Oc2nccc(-c3c(-c4ccc(F)cc4)ncn3C3CCNCC3)n2)cc1`: the inhibition is 8.12%.
On the same count and under the same terms, for `NC(=O)Cc1ccccc1Oc1nccc(-c2c(-c3ccc(F)cc3)ncn2C2CCNCC2)n1` the value was 2.14%.
For the compound `c1ccc(Oc2ccc(Nc3ncc(-c4ccccc4)o3)cc2)cc1`, the inhibition stood at 10%.
For the compound `Fc1ccc(-c2ncn(C3CCNCC3)c2-c2ccnc(Oc3ccc4c(c3)OCO4)n2)cc1`, the inhibition is 16.1%.
Turning to `COc1ccc(C2=C(N3CCc4ccccc43)C(=O)NC2=O)cc1`, the inhibition was 10.6%.
On the same count and under the same terms, for `C#Cc1cccc(Nc2ncnc3ccc(OCCCCNCCS(C)(=O)=O)cc23)c1` the value was 25.4%.
On the same count and under the same terms, to `c1ccc(-c2n[nH]cc2-c2ccnc(-c3ccc(OCCN4CCOCC4)cc3)c2)nc1` belongs -0.97%; to `Cc1ccc(NC(=O)c2ccoc2)cc1-c1ccc(C(=O)NCC2CC2)cc1`, 4.2%.
Consider `CCS(=O)(=O)c1ccc(OC)c(Nc2ncc(-c3cccc(-c4ccccc4F)c3)o2)c1`, for which the inhibition is 6.31%.
The same measure, in the same setting: to `Clc1ccc(CNc2nccc(-c3cnn4ncccc34)n2)cc1` belongs 2.46%.
On the same count and under the same terms, to `COc1ccc2cc(-c3c(-c4ccncc4)nc(-c4ccc(S(C)(=O)=O)cc4C)n3C)ccc2c1` belongs 10.1%.
Still for that read-out and setting: for `CNC(=O)c1cncc(/C=C/c2c(C)cccc2C)c1` the value was 1.37%; for `CS(=O)(=O)CCNCc1cc(-c2cc3c(Nc4ccc(OCc5cccc(F)c5)c(Cl)c4)ncnc3s2)cs1`, 11.1%.
For `CCS(=O)(=O)c1ccc(OC)c(Nc2ncc(-c3ccccc3Cl)o2)c1`, the inhibition amounted to 5.02%.
On the same count and under the same terms, for `Fc1ccc(-c2ncn(CCCN3CCOCC3)c2-c2ccncc2)cc1` the value was -0.15%; for `COc1cccc(/C=N/Nc2ncnc3c2cnn3-c2cccc(OC)c2)c1`, 6.59%; for `CN(C)CCOc1ccc(-c2cc(-c3ccc4c(c3)CCC4=NO)c(-c3ccncc3)o2)cc1`, 2.19%.
As to `NS(=O)(=O)c1ccc(Nc2cc(-c3ccc(O)c(F)c3)n[nH]2)cc1`, the inhibition stood at 73.5%.
Still for that read-out and setting: to `NC(=O)c1cc(-c2ccc(F)cc2)cc(-c2ccncc2)c1N` belongs 7.19%; to `COc1cc2ncn(-c3cc(OCCc4ccccc4)c(C(N)=O)s3)c2cc1OC`, 10.7%; to `O=C(Nc1n[nH]c2cc(-c3cc(F)ccc3F)ccc12)C1CC1`, 9.61%.
In the case of `COc1ccc2ncn(-c3cc(O[C@H](C)c4ccccc4Cl)c(C(N)=O)s3)c2c1`, the inhibition was found to be 9.98%.
Same read-out and setting: to `CN(C)CCCNc1nccc(-c2c(-c3ccc(F)cc3)nn3cc(C(F)(F)F)ccc23)n1` belongs 4.87%; to `O=C(Nc1n[nH]c2nc(-c3ccco3)ccc12)C1CC1`, 6.36%.
